{"source": "PubChem BioAssay (Tox21)", "note": "Results filed as inconclusive are left out. Unmarked numbers belong to inactive results. Activity calls are given as the source filed them. The call rests on the fitted dose curve; in most records, active means well fitted activation curve with a large enough effect in the signal ratio in the repeat runs (not every such curve was filed as active); inconclusive means weak or mixed curves, or effect the other way; inactive means no such curve, though single readings can be large or run the other way; the % refers to the signal ratio. On the % scale 0 is the no-effect control and ±100 the full control effect; potency means the concentration at half of the fitted maximal effect.", "data": [{"molecular_target": "Peroxisome proliferator-activated receptor gamma (Homo sapiens) (UniProt P37231)", "sequence (P37231 whole entry, looked up)": "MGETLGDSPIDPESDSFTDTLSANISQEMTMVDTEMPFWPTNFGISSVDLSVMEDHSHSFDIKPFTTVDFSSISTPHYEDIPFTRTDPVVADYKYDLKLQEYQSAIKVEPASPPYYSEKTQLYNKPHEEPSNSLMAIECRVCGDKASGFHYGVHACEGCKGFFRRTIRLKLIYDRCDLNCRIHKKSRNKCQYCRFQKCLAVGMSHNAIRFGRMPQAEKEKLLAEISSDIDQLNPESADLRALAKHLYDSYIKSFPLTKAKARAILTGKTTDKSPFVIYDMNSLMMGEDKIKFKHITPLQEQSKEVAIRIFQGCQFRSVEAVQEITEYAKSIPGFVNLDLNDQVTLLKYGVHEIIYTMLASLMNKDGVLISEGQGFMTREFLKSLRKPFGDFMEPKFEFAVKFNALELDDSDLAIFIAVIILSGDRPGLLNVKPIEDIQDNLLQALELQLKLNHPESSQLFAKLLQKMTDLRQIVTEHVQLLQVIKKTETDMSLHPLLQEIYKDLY", "assay": "qHTS assay to identify small molecule agonists of the peroxisome proliferator-activated receptor gamma (PPARg) signaling pathway (AID 743094)", "conditions": "HEK293H PPARg-UAS-bla, beta-lactamase FRET ratio, 17 h; series mostly up to 57 µM; activation: at the top concentration", "text": "U.S. Tox21 Program National Center for Advancing Translational Sciences [NCATS] NIH Chemical Genomics Center [NCGC] U.S. Environmental Protection Agency [EPA] National Institutes of Environmental Health Sciences [NIEHS] National Toxicology Program [NTP] U.S. Food and Drug Administration [FDA] Tox21 Assay Overview: The peroxisome proliferator-activated receptors (PPARs) are lipid-activated transcription factors of the nuclear receptor superfamily with three distinct subtypes namely PPAR alpha, PPAR delta (also called PPAR beta) and PPAR gamma (PPARg). All these subtypes heterodimerize with Retinoid X receptor (RXR) and these heterodimers regulate transcription of various genes. PPAR-gamma receptor (glitazone receptor) is involved in the regulation of glucose and lipid metabolism. To identify the compounds that activate PPAR-gamma signaling, GeneBLAzer PPAR gamma UAS-bla HEK293H cell line (Invitrogen, Carlsbad, CA, USA) containing a beta-lactamase reporter gene under control of the control of an upstream activator sequence (UAS) stably integrated into HEK293H cells was used to screen Tox21 compound library.\nTox21 Assay Protocol Summary: PPARg-bla cells were dispensed at 3000 cells/6uL/well in 1536-well black wall/clear bottom plates using a Multidrop Combi (Thermo Fisher Scientific, Waltham, MA) dispenser. After the assay plates were incubated at 37C and 5% CO2 for 5 h, 23 nL of compounds dissolved in DMSO, positive controls or DMSO only was transferred to the assay plate by a Pintool station (Kalypsys, San Diego, CA). The assay plates were incubated at 37C for 17 h. After 1 uL of LiveBLAzerTM B/G FRET substrate was added using a Bioraptr Flying Reagent Dispenser (FRD) workstation (Beckman Coulter, Indianapolis, IN, USA), the plates were incubated at room temperature for 1 h, and fluorescence intensity was measured by an Envision plate reader (PerkinElmer, Shelton, CT).", "values": [{"smiles": "CCc1ccc(O)c(C(C)(C)C)c1", "activation": "4.7%"}, {"smiles": "CCCCCCCC/C=C\\CCCCCCCC(=O)NCc1ccc(O)c(OC)c1", "activation": "0.495%"}, {"smiles": "COC(=O)CC#N", "activation": "-3.2% [at 78.9 µM]"}, {"smiles": "O=C(O)CC(=O)O", "activation": "2.79%"}, {"smiles": "CCCCOc1ccc(C(=O)CCN2CCCCC2)cc1", "activation": "-5.37% [at 26.2 µM]"}, {"smiles": "C=CC(C)(CCC=C(C)C)OC(=O)/C=C/c1ccccc1", "note": "(stereo not given)", "activation": "3.16%"}, {"smiles": "NC(=O)C(=O)N/N=C/c1ccc([N+](=O)[O-])o1", "activation": "7.33%"}, {"smiles": "SCCCCCCCCS", "activation": "0.259%"}, {"smiles": "Cc1cccc(Br)c1", "activation": "3.96% [at 78.9 µM]"}, {"smiles": "Nc1ncnc2c1ncn2[C@@H]1O[C@H](COP(=O)(O)O)[C@@H](O)[C@H]1O", "activation": "3.04%"}, {"smiles": "S=C(SSSSSSC(=S)N1CCCCC1)N1CCCCC1", "activation": "-3.8% [at 26.2 µM]"}, {"smiles": "COC(=O)CC(C)CCC=C(C)C", "note": "(stereo not given)", "activation": "-3.65%"}, {"smiles": "Cc1c(C(=O)O)cccc1[N+](=O)[O-]", "activation": "0.332% [at 78.9 µM]"}, {"smiles": "CCN(CC)c1ccc(N)cc1", "activation": "4.99% [at 78.9 µM]"}, {"smiles": "CCCCCCCCCCCCCCCC", "activation": "1.32%"}, {"smiles": "COC(=O)NCCC[Si](OC)(OC)OC", "activation": "-0.0564%"}, {"smiles": "CCNc1nc(NC(C)CC)nc(OC)n1", "note": "(stereo not given)", "activation": "-1.22%"}, {"smiles": "CC(C)c1ccc(O)c(C(C)C)c1", "activation": "3.05%"}, {"smiles": "C(=C/c1ccccc1)/c1ccccc1", "activation": "0.0472% [at 78.9 µM]"}, {"smiles": "CC(=O)Oc1ccc(C2(c3ccc(OC(C)=O)cc3)Oc3ccccc3NC2=O)cc1", "activation": "-1.32%"}, {"smiles": "Cc1ccc2ccc3cccc4ccc1c2c34", "activation": "1.2%"}, {"smiles": "Cc1c(C)n(Cc2ccccc2)c2ccc(C(=O)OCCN(C)C)cc12", "activation": "-11.7%"}, {"smiles": "Cn1cnc2ncnc(N)c21", "activation": "-5.06%"}, {"smiles": "Oc1c(Br)cc(Br)c2cccnc12", "activation": "-1.2%"}, {"smiles": "CCCCN(CCCC)CCC(O)c1cc2c(Cl)cc(Cl)cc2c2cc(C(F)(F)F)ccc12", "note": "(stereo not given)", "activation": "-10.1% [at 26.2 µM]"}, {"smiles": "CNC(=S)NN", "activation": "-2.3%"}, {"smiles": "O=C(c1ccccc1)c1cc(Cl)ccc1O", "activation": "6.21%"}, {"smiles": "CC1CCCNC1", "note": "(stereo not given)", "activation": "-3.38%"}, {"smiles": "CCCN(CCc1cccs1)[C@H]1CCc2c(O)cccc2C1", "activation": "-1.52%"}, {"smiles": "CCCCCCCCCCCC(=O)N(CC)CC", "activation": "-2.58%"}, {"smiles": "CCCCCCC(C)Nc1ccc(Nc2ccccc2)cc1", "note": "(stereo not given)", "activation": "-6.96%"}, {"smiles": "Cc1cc(Nc2ccc(O)cc2)ccc1N", "activation": "1.1%"}, {"smiles": "COc1ccc2sc(C(=O)Nc3nnn[nH]3)c(OC(C)C)c2c1", "Potency": "5.47 µM (active)"}, {"smiles": "CCCCCCCOC(=O)c1ccc(O)cc1", "Potency": "inactive"}, {"smiles": "COc1cc(C(=O)NS(=O)(=O)c2ccccc2C)ccc1Cc1cn(C)c2ccc(NC(=O)OC3CCCC3)cc12", "Potency": "0.169 µM (active)"}, {"smiles": "CCOC(=O)C1=C(C)NC(C)=C(C(=O)OCC)C1c1ccccc1/C=C/C(=O)OC(C)(C)C", "Potency": "9.52 µM (active)"}, {"smiles": "C=C(C)C(=O)OCCC[Si](Cl)(Cl)Cl", "activation": "1.31% [at 78.9 µM]"}, {"smiles": "O=C(O)c1cccc(Cl)n1", "activation": "-0.479%"}, {"smiles": "C=CC(=C)CCC=C(C)C", "activation": "4.09%"}, {"smiles": "N[C@@H](CSSC[C@H](N)C(=O)O)C(=O)O", "activation": "1.85%"}]}]}
